According to PubChem BioAssay AID624305 (National Center for Advancing Translational Sciences (NCATS), 2012):
Results filed as inconclusive are left out. Active and inactive are the calls of the source. Calls come from the whole dose curve; as a rule, active = well fitted activation curve with a large enough effect; inconclusive = small, poorly fitted or top-dose-only effect; inactive = no such curve, though single readings can be large or run the other way.

Assay: qHTS assay for re-activators of p53 using a Luc reporter: Hit Validation; note: nearly all actives have a fitted effect of over 75% in size; for activation: 0% is about no effect
Conditions: p53-responsive luciferase reporter cells, luminescence, H1299 line expressing heat-sensitive Ala138Val p53; series mostly up to 46.1 µM; activation: at the top concentration
In short: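 Hit confirmation with a 1:5 dilution series, at 37 deg C for 24 hrs, in H1299 cells co-expressing temperature-sensitive p53-A138V and p53-responsive luciferase. Nocodazole served as control; luminescence read after 10 min with detection reagent.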
Potency is the fitted concentration of half-maximal effect.

| Structure (SMILES) | activation | Potency |
| --- | --- | --- |
| O=C(CSc1nc2ccccc2c(=O)[nH]1)c1ccc(O)c(O)c1 | 21.4% (inactive) | – |
| Cc1ccc(C(=O)Nc2nnc(SCC(=O)N3CCCc4ccccc43)s2)cc1 | -3.65% (inactive) | – |
| Cc1ccc(NC2=C(Cl)C(=O)c3ccccc3C2=O)cc1 | -89.1% (inactive) | – |
| Cc1cc(C(F)(F)F)c(C#N)c(SCC(=O)Nc2nc3ccccc3s2)n1 | – | 1460 nM (active) |
| Cc1cc([N+](=O)[O-])ccc1NC(=O)/C=C/c1cccs1 | 40.6% (inactive) | – |
| Cc1ccc(NC(=O)/C=C/c2ccco2)nc1 | – | 2590 nM (active) |
| COC(=O)CSc1nc2cc(OC)ccc2cc1C#N | – | 9200 nM (active) |
| CCOC(=O)c1c(C)[nH]c(C(=O)CSc2ccccc2)c1C | – | 517 nM (active) |
| CN(C)c1ccc(CNC2CC(C)(C)NC(C)(C)C2)cc1 | 25% (inactive) | – |
| Clc1ccccc1Nc1nc2ccccc2o1 | – | 5170 nM (active) |
| CN(C)c1ccc(C(=O)Nc2nc3c(s2)CCCC3)cc1 | – | 82 nM (active) |
| Cc1ccc(CCc2nnc(SCC(=O)Nc3cccc(Cl)c3)n2-c2ccccc2)o1 | -16.1% (inactive) | – |
| CCOc1ccc(NC(=O)c2cnsn2)cc1 | – | 2310 nM (active) |
| Clc1ccc(-c2nnc(N3CCCC3)nn2)cc1 | – | 731 nM (active) |
| O=C(N/N=C(\c1ccccc1)c1cccnc1)c1cccc(F)c1 | – | 16400 nM (active) |
| O=C(NCc1ccc(-c2nc3ccccc3s2)cc1)c1cc2ccccc2o1 | -4.17% (inactive) | – |
| O=C(NNC(=O)c1ccc(Cl)cc1Cl)c1ccncc1 | -28.8% [at 9.22 µM] (inactive) | – |
| Cn1c(Cc2cccs2)nnc1SCc1nc2ccccc2[nH]1 | 6.77% (inactive) | – |
| O=C(Nc1nnc(-c2cccs2)o1)c1cccc(C(F)(F)F)c1 | -4.17% (inactive) | – |
| C/C(=N\NC(=S)NC(C)C)c1ccc(Cl)s1 | 14.1% (inactive) | – |
